The test system of one assay is NHEM-hTERT. As to the kind of experiment: cell viability relative to DMSO control (fraction of DMSO control); higher = less cytotoxic, active = 0.5 or less. The following applies: 1 µM; 120 h. The method in brief: (§1)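 The screen used 384-well plates acoustically pre-spotted with 315 approved anti-cancer drugs from TargetMol, each at 1 µM in duplicate. Into each well went 40 µl of cells, 2500 NHEM-hTERT immortalized melanocytes or 1500 of patient-derived Mel-DCC-11 or its resistant subline Mel-DCC-11-R, and plates were kept 120 h, with the subline also tested alongside 8 µM of its selecting drug. Readout was by ATPlite 1step luminescence. Viability values were normalised to vehicle-treated controls and averaged between duplicates.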

For a further assay, the system named is Mel-DCC-11-R. As to the kind of experiment: cell viability relative to DMSO control (fraction of DMSO control); higher = less cytotoxic, active = 0.8 or less. The following applies: 1 µM, 120 h. The method in brief:
as §1

The structures appear in SMILES notation.

As for `O=c1c(-c2ccc(O)cc2)coc2cc(O)cc(O)c12` [Genistein], the values for the cell viability in the assay with NHEM-hTERT, in the assay on Mel-DCC-11-R (vemurafenib co-treatment 0 µM) and in the assay on Mel-DCC-11-R (vemurafenib co-treatment 8 µM) were 1.1 (inactive), 0.984 (inactive) and 1.02 (inactive), respectively.

Consider `O=c1[nH]c(=O)n([C@H]2C[C@H](O)[C@@H](CO)O2)cc1/C=C/Br` [Brivudine], for which the cell viability was 1.08 (inactive) in the assay on NHEM-hTERT, 0.809 (inactive) in the assay on Mel-DCC-11-R (vemurafenib co-treatment 0 µM) and 1.12 (inactive) in the assay with Mel-DCC-11-R (vemurafenib co-treatment 8 µM).

In the case of `NCCNc1ccc(NCCN)c2c1C(=O)c1ccncc1C2=O.O=C(O)/C=C\C(=O)O.O=C(O)/C=C\C(=O)O` [Pixantrone dimaleate], the figures for the cell viability with NHEM-hTERT, in the assay on Mel-DCC-11-R (vemurafenib co-treatment 0 µM) and in the assay with Mel-DCC-11-R (vemurafenib co-treatment 8 µM) were 0.889 (inactive), 1.62 (inactive) and 0.868 (inactive), respectively.

Turning to `CC[C@H](Nc1ncnc2[nH]cnc12)c1nc2cccc(F)c2c(=O)n1-c1ccccc1` [Idelalisib], the cell viability in the assay on NHEM-hTERT is 0.983 (inactive); in the assay with Mel-DCC-11-R (vemurafenib co-treatment 0 µM), 1.07 (inactive); with Mel-DCC-11-R (vemurafenib co-treatment 8 µM), 0.961 (inactive).

`CCCCCOC(=O)Nc1nc(=O)n([C@@H]2O[C@H](C)[C@@H](O)[C@H]2O)cc1F` [Capecitabine]: the cell viability in the assay on NHEM-hTERT is 1.14 (inactive); with Mel-DCC-11-R (vemurafenib co-treatment 0 µM), 1.04 (inactive); with Mel-DCC-11-R (vemurafenib co-treatment 8 µM), 1.11 (inactive).

Regarding `CC[C@@]1(O)C(=O)OCc2c1cc1n(c2=O)Cc2cc3cc(O)ccc3nc2-1` [10-Hydroxycamptothecin], the cell viability with NHEM-hTERT was 0.731 (inactive); with Mel-DCC-11-R (vemurafenib co-treatment 0 µM) it was 0.478 (active); in the assay on Mel-DCC-11-R (vemurafenib co-treatment 8 µM) it was 0.249 (active).

On to `Oc1ccc(/C=C/c2cc(O)cc(O)c2)cc1` [Resveratrol], for which the cell viability with NHEM-hTERT is 1 (inactive); in the assay with Mel-DCC-11-R (vemurafenib co-treatment 0 µM), 0.914 (inactive); with Mel-DCC-11-R (vemurafenib co-treatment 8 µM), 1.16 (inactive).

As to `CC1=C(/C=C/C(C)=C/C=C/C(C)=C/C=C/C=C(C)/C=C/C=C(C)/C=C/C2=C(C)CCCC2(C)C)C(C)(C)CCC1` [Beta-Carotene], the cell viability in the assay with NHEM-hTERT is 0.916 (inactive); in the assay with Mel-DCC-11-R (vemurafenib co-treatment 0 µM), 0.829 (inactive); in the assay with Mel-DCC-11-R (vemurafenib co-treatment 8 µM) it was 0.851 (inactive).

For the origin of these results see the supplement of paper PMC12808144.
